Screening results: PubChem BioAssay, National Center for Advancing Translational Sciences (NCATS)
This is a sample that favours compounds with a hit; in the whole collection about 7.5% have one here.
FLuc counter = counter-screen for miR-21 project: firefly luciferase inhibitors or activators | P08659 | purified FLuc, Km substrates, luminescence inhibition | Potency, µM (titrated, usually from 57.5 µM), most hits filed as inhibitors | hit rate 6.9% among 360,000 | AID 588342; note: nearly all actives have a fitted effect of over 55% in size
Target sequence (P08659 whole entry, looked up): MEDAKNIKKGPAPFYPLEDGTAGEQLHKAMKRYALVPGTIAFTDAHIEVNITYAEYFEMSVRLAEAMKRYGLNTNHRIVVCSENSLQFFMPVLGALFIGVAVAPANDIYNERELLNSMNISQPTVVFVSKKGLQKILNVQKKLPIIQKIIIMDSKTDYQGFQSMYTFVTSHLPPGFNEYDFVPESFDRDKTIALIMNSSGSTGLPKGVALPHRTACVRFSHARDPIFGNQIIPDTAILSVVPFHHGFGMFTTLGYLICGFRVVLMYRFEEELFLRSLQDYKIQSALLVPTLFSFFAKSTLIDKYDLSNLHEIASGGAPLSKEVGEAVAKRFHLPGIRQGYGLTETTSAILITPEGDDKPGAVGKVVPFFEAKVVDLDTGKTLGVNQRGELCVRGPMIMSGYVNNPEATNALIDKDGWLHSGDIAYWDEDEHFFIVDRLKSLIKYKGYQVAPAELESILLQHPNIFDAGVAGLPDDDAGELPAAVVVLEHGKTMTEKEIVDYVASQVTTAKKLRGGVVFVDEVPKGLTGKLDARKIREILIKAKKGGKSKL
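Purified P. pyralis luciferase, 10 nM final, with Km-level 10 uM D-luciferin and 10 uM ATP in 50 mM Tris acetate pH 7.5, 10 mM Mg acetate, 0.01% Tween-20, 0.05% BSA; 6-point qHTS titration about 60 µM downward; luminescence read.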
ELG1 genotox = inducers of genotoxicity in HEK293T ELG1-luciferase cells. hit rate 1.3% among 330,000. Potency, µM (series often up to 46 µM), hits mostly activators. HEK293T ELG1-luciferase reporter, luminescence, 16 h; note: nearly all actives have a fitted effect of over 60% in size
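Genotoxicity was scored as increased ELG1-luciferase reporter signal, measured by ONE-Glo luminescence (30 min, room temperature). Compound or vehicle exposure of the HEK293T reporter cells lasted 16 hr at 37°C.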
SMN2 splice enh = increases expression of the SMN2 splice variant. AID 1458. Potency, µM (series often up to 46.1 µM), actives largely listed as activators. HEK293 SMN2-luciferase splicing reporter, luminescence, 30-36 h. hit rate 2.8% among 210,000; note: nearly all actives have a fitted effect of over 55% in size
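HEK293 cells carry an SMN2 […]–luciferase reporter in which exon 7 inclusion puts luciferase in frame. Cells were plated 10-12 h before compound addition, then incubated 30-36 h at 37C. ONE-Glo luminescence was read; sodium butyrate at 4.5 mM final served as control.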
NPC1 prom act = activates the NPC1 promoter | hit rate 2.4% among 320,000 | AID 485313 | Potency, µM (doses to about 9.22 µM), usual class: activators | Huh7 NPC1 promoter luciferase reporter, 24 h; note: nearly all actives have a fitted effect of over 60% in size
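Cells: Huh7 expressing luciferase under the NPC1 promoter, 1500/well. Seeded 2 h, compound added, incubated 24 h at 37 °C. Luciferase reagent, 10 min ambient, then luminescence.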
KinaseGlo FLuc = Kinase-Glo luciferase inhibition (counter-screen); Q27757; Kinase-Glo luciferase, ATP luminescence, 8 min; Potency, µM (titrated, usually from 38.3 µM), actives largely listed as inhibitors; hit rate 0.28% among 200,000; AID 1379; note: nearly all actives have a fitted effect of over 60% in size
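Recombinant Kinase-Glo luciferase, 10 uM ATP (linear range), luciferin; imidazole pH 7.2 / KCl / MgCl2 / Tween / BSA buffer; 8 min RT; luminescence.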
Rab9 prom act = Rab9 promoter activation; Huh7 Rab9 promoter-luciferase reporter, luminescence, 24 h; Potency, µM (titrated, usually from 9.22 µM), actives largely listed as activators; hit rate 2.8% among 320,000; AID 485297; note: nearly all actives have a fitted effect of over 60% in size
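Luminescence read-out: Huh7 cells stably expressing Rab9-luciferase, treated 24 h with compound at 37 °C, then lysed with luciferase reagent for 10 min at ambient before reading.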
Numbers stand for hits; - = inactive; ? = inconclusive; . = no result shown; [ ] = remark or other dose. Calls come from the whole dose curve; as a rule, active = well fitted curve in the direction sought with a large enough effect; inconclusive = small, poorly fitted or top-dose-only effect, or another doubt; inactive = no such curve, though single readings can be large; an effect the other way counts as inactive or inconclusive.

SMILES	FLuc counter	ELG1 genotox	SMN2 splice enh	NPC1 prom act	KinaseGlo FLuc	Rab9 prom act
O=C(/C=C/Nc1ccccc1)c1ccccc1	0.34µM	?	11µM	0.56µM	7.1µM	1µM
O=C(COc1ccc(Cl)cc1)N(Cc1ccco1)c1ccccn1	-	.	.	.	.	.
COCCNC(=O)COc1ccccc1Cl	-	-	-	-	-	-
CC(C)COc1ccc(-c2nnn(CC(=O)N3CCCC3)n2)cc1	12µM	?	-	-	-	-
COC(=O)c1cc(Cl)c(NC(=O)c2cc3ccccc3o2)cc1OC	-	-	-	?	-	1.8µM
O=C(O)c1ccccc1NC(=O)c1ccccc1Nc1ccccc1	17µM	-	.	-	.	-
COc1cc(COC(=O)Oc2ccc(CNC(C)=O)cc2OC)c([N+](=O)[O-])cc1OC	-	-	.	-	.	-
NC(=O)C1CCCN(C(=O)c2cccc(NC(=O)c3cccs3)c2)C1 (centres undefined)	-	-	.	-	.	-
CCOc1ccc(NC(=O)c2cccc(-n3cccc3)c2)cc1S(=O)(=O)N1CCOCC1	.	-	.	-	.	-
O=C(CCC(=O)Nc1ccccc1)N/N=C/c1ccncc1	12µM	-	-	-	-	-
Cc1cc(NC(=O)c2ccccc2F)on1	?	?	?	-	-	-
Cc1ccc(NC(CC(=O)c2ccccc2)c2ccc(F)cc2)cc1 (centres undefined)	-	-	-	-	-	-
Fc1ccc(/C=N/Nc2ccccn2)cc1	11µM	?	-	-	-	3.5µM
Cc1cc(C)n(C(C)CC(=O)Nc2ccc(-c3ccno3)cc2)n1 (centres undefined)	-	-[9.26 µM]	.	-	.	-
COc1cc(OC)cc(N(C(=O)c2snc(C(N)=O)c2N)C(C(=O)NCC2CCCO2)c2ccc(C)o2)c1 (centres undefined)	-	-	.	-	.	-
N/C(=N\OC(=O)c1cccc(Br)c1)c1ccncc1	12µM	?	-	-	-	-
COc1ccc(C)cc1NC(=O)Cn1c(=O)oc2cc(S(=O)(=O)N3CCCCCC3)ccc21	-	.	.	.	.	.
COc1ccccc1C(=O)Nc1cccc2cccnc12	16.9µM	-	.	-	.	?
COc1ccc(-c2cc(C(=O)NNC(=S)NC(=O)c3c(-c4ccccc4)noc3C)[nH]n2)cc1	9.5µM	-	-	-	-	-
CCOc1ccc(CC(=O)NCCS(=O)(=O)N2CCN(c3ccccc3OC)CC2)cc1	-	.	.	.	.	.
CCOC(=O)c1c(C)[nH]c(C(=O)COC(=O)CCSc2ccccc2)c1C	16.9µM	?	-	-	-	-
COc1ccccc1C(=O)Nc1ccc2c(c1)CN(C(=O)CSC)CC2	24µM	-	.	-	.	-
C=CCNC(=O)c1ccc(-c2nc(-c3ccccc3)cs2)cc1	?	-	5.6µM	?	-	0.89µM
O=C(CCNC(=O)C1CCN(S(=O)(=O)c2ccccc2)CC1)Nc1ccccc1	-	-	.	-	.	-
Cc1cccc(Nc2nnc(SCC(=O)NCc3cccs3)s2)c1C	-	-	-	-	-	-
SMILES	FLuc counter	ELG1 genotox	SMN2 splice enh	NPC1 prom act	KinaseGlo FLuc	Rab9 prom act
COc1ccc(N/C=C/C(=O)c2cc(OC)c(OC)c(OC)c2)cc1	6.01µM	?	.	-	.	-
CC(NC(=O)c1ccccc1F)c1nnc(SCC(=O)Nc2nnc(C3CC3)s2)n1C (centres undefined)	-	-	.	-	.	-
Cc1cccc(N/N=C/c2ccncc2)c1	15µM	?	.	?	.	?
COc1ccc(CNC(=S)Nc2ccccc2F)cc1	-	-	.	-	.	-
Cc1ccc(-c2nc(-c3cc4cccc(OCc5cccc(C)c5)c4oc3=O)no2)cc1	-	.	-	.	.	.
N/C(=N\OC(=O)CC1CCCCC1)c1ccc(Cl)cc1	7.57µM	?	.	-	.	-
O=C(Nc1ccc2oc(-c3cccnc3)nc2c1)c1ccc2c(c1)OCCO2	2.39µM	?	.	-	-	-
COC(=O)Cc1[nH]n(-c2ccccc2)c(=O)c1C(C)=Nc1ccccc1	?	-	-	?	-	3.16µM
COc1cccc(Cl)c1NC(=O)N1CCc2c([nH]c3ccccc23)C1C(F)(F)F (centres undefined)	-	-	.	-	.	-
Cc1ccc(NC(=O)CN2C(=O)S/C(=C/c3ccc(-c4cccc(C(=O)O)c4)o3)C2=O)cc1	21.3µM	-	?	-	-	-
COCCn1c(C)cc(C2=NNC(=Nc3ccc(OC)cc3)SC2)c1C	?	-	-	-	-	?
CCOc1ccc(CNC(=O)c2cnc3sc(N4CCCCCC4)nn3c2=O)cc1OC	-	.	.	.	.	.
O=C(CSc1ncc(-c2ccc(Cl)cc2)[nH]1)Nc1ccccc1F	?	.	-	.	.	.
O=C(COC(=O)CSc1ccc(Cl)cc1)NCCc1ccccc1	-	-	.	-	.	-
Cc1ccc(C(=O)Nc2ccccc2C(=O)NC(C(=O)O)C(C)C)cc1 (centres undefined)	10.7µM	?	12.6µM	?	-	?
O=C(Nc1ccc2oc(-c3ccccc3)nc2c1)c1ccco1	4.78µM	?	12.6µM	1.78µM	-	2.51µM
COCC(=O)N1CCC2(CC1)CCN(c1ccc(-c3ccccc3)cc1)CC2	.	.	-	.	-	.
CCc1ccc2oc(-c3cccc(NC(=O)c4cc5ccccc5o4)c3)nc2c1	2.39µM	.	?	.	.	.
CCOc1cc(/C=N/Nc2nc(Nc3ccccc3)nc(N3CCCCC3)n2)ccc1OCC(=O)O	1.07µM	-	-	-	-	-
CCOc1cc(N2CCOCC2)c(OCC)cc1NC(=O)COC(=O)CCn1c(C)csc1=O	-	-	.	-	.	-
Nc1cc(-c2nn[nH]n2)ccc1F	-	-	-	-	-	-
CCC(C)NC(=O)CSc1c2c(nc3cc(Cl)ccc13)CCCC2 (centres undefined)	-	.	-	.	.	.
Cc1ccc(CNC(=O)C2CCN(S(=O)(=O)c3ccc(F)cc3)CC2)cc1	-	.	-	.	.	.
CCOCc1c(C(=O)OCC(=O)NCc2ccc(F)cc2)oc2ccccc12	.	-	.	-	.	-
Cc1ccccc1CNC(=O)c1ccc2[nH]c(C)c(C)c2c1	-	.	.	.	.	.
Cc1cccc(C)c1NC(=O)Cn1nc(C)c2sc3ccccc3c2c1=O	-	.	.	.	.	.
COc1cc(NC(=O)c2ccccc2)c(C)cc1NC(=O)CC(CC(=O)O)c1ccccc1 (centres undefined)	13.5µM	-	.	-	.	-
COc1ccc(S(=O)(=O)N2CCC(C(=O)NCc3cccnc3)CC2)cc1OC	-	-	.	-	.	-
